Measured values reported in PubChem BioAssay AID1159580 (chemical genetic matrix, 2015).
Values joined by “and” are separate entries in the source; they are usually repeats but may differ in a detail not shown here. Equal entries are not always repeated. Among all 5,500 compounds or so, about 2,000 (36%) were called active. Not shown: some 18% with an inconclusive outcome. Rule as the data show it: active = normalized growth mostly below about 0.91 (no sharp cut-off); inconclusive = no clear call, values can overlap the other calls; inactive = mostly above about 0.92. The list shows a part of the results.

Experiment: chemical genetic growth profiling, strain panel (AID 1159580);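 also: tested at 20 µM; growth read once vehicle control cultures reached saturation at 30 °C; 1 = growth at the plate median or of vehicle wells; lower values mean less growth of the strain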
Settings: growth OD

Measured: normalized growth

CNCCC(Oc1ccc(C(F)(F)F)cc1)c1ccccc1 (stereo unspecified)
inactive: S. cerevisiae deletion strains, locus YJR075W, strain HOC1, active compounds read low 0.985 and 1.01 | S. cerevisiae deletion strains, locus YKL009W, strain mrt4, active compounds read low 0.959 | S. cerevisiae deletion strains, locus YKL068W, active compounds read low 1 | S. cerevisiae deletion strains, locus YKL085W, strain MDH1 (second series), active compounds read low 0.999 | S. cerevisiae deletion strains, locus YKL085W, strain MDH1, active compounds read low 0.999 | S. cerevisiae deletion strains, locus YKL160W, strain elf1, active compounds read low 0.984 | S. cerevisiae deletion strains, locus YKL190W, strain CNB1, active compounds read low 1.01 | S. cerevisiae deletion strains, locus YKR001C, strain vps1, active compounds read low 1.01 | S. cerevisiae deletion strains, locus YKR026C, strain gcn3, active compounds read low 0.983 | S. cerevisiae deletion strains, locus YKR091W, strain srl3, active compounds read low 0.991 | S. cerevisiae deletion strains, locus YLL001W, strain dnm1, active compounds read low 0.979 | S. cerevisiae deletion strains, locus YLL026W, active compounds read low 0.987 | S. cerevisiae deletion strains, locus YLL041C, strain sdh2, active compounds read low 0.988 | S. cerevisiae deletion strains, locus YLR027C, strain aat2, active compounds read low 0.99 | S. cerevisiae deletion strains, locus YLR058C, strain SHM2, active compounds read low 1.01 | S. cerevisiae deletion strains, locus YLR102C, strain apc9, active compounds read low 0.987 | S. cerevisiae deletion strains, locus YLR113W, strain HOG1, active compounds read low 1.01 | S. cerevisiae deletion strains, locus YLR221C, strain rsa3, active compounds read low 0.985 | S. cerevisiae deletion strains, locus YLR258W, strain gsy2, active compounds read low 0.99 | S. cerevisiae deletion strains, locus YLR262C, strain YPT6 (second series), active compounds read low 1.04 | S. cerevisiae deletion strains, locus YLR268W, strain sec22, active compounds read low 0.985 | S. cerevisiae deletion strains, locus YLR320W, strain mms22, active compounds read low 0.968 | S. cerevisiae deletion strains, locus YLR330W, strain CHS5, active compounds read low 1.01 | S. cerevisiae deletion strains, locus YLR342W, strain FKS1 (second series), active compounds read low 0.982 | S. cerevisiae deletion strains, locus YLR342W, strain FKS1, active compounds read low 0.988 | S. cerevisiae deletion strains, locus YLR357W, strain rsc2, active compounds read low 0.977 | S. cerevisiae deletion strains, locus YLR370C, strain arc18, active compounds read low 0.981 | S. cerevisiae deletion strains, locus YLR371W, strain rom2, active compounds read low 0.985 | S. cerevisiae deletion strains, locus YLR384C, strain iki3, active compounds read low 0.97 | S. cerevisiae deletion strains, locus YLR418C, strain cdc73, active compounds read low 0.983 | S. cerevisiae deletion strains, locus YML016C, strain PPZ1, active compounds read low 1.02 | S. cerevisiae deletion strains, locus YML032C, strain rad52, active compounds read low 0.998 | S. cerevisiae deletion strains, locus YML120C, strain ndi1, active compounds read low 0.993 | S. cerevisiae deletion strains, locus YML124C, strain tub3, active compounds read low 0.992 | S. cerevisiae deletion strains, locus YMR058W, strain fet3, active compounds read low 0.99 | S. cerevisiae deletion strains, locus YMR078C, strain ctf18, active compounds read low 0.999 | S. cerevisiae deletion strains, locus YMR125W, strain sto1, active compounds read low 0.989 | S. cerevisiae deletion strains, locus YMR129W, active compounds read low 0.998 | S. cerevisiae deletion strains, locus YMR205C, strain PFK2, active compounds read low 0.967 | S. cerevisiae deletion strains, locus YMR223W, strain ubp8, active compounds read low 0.996 | S. cerevisiae deletion strains, locus YMR231W, strain pep5, active compounds read low 0.992 | S. cerevisiae deletion strains, locus YMR263W, strain SAP30, active compounds read low 0.995 | S. cerevisiae deletion strains, locus YMR307W, strain GAS1, active compounds read low 1.09 | S. cerevisiae deletion strains, locus YNL067W, strain RPL9B, active compounds read low 1.01 | S. cerevisiae deletion strains, locus YNL071W, strain lat1, active compounds read low 0.993 | S. cerevisiae deletion strains, locus YNL128W, strain TEP1, active compounds read low 0.992 and 1.03 | S. cerevisiae deletion strains, locus YNL153C, strain GIM3, active compounds read low 1.01 | S. cerevisiae deletion strains, locus YNL175C, strain NOP13, active compounds read low 1.01 | S. cerevisiae deletion strains, locus YNL183C, strain NPR1, active compounds read low 0.986 | S. cerevisiae deletion strains, locus YNL197C, strain WHI3, active compounds read low 0.979 | S. cerevisiae deletion strains, locus YNL209W, strain ssb2, active compounds read low 1.01 | S. cerevisiae deletion strains, locus YNL224C, strain SQS1, active compounds read low 1.04 | S. cerevisiae deletion strains, locus YNL233W, strain BNI4, active compounds read low 1.01 | S. cerevisiae deletion strains, locus YNL248C, strain rpa49, active compounds read low 0.99 | S. cerevisiae deletion strains, locus YNL250W, strain rad50, active compounds read low 0.996 | S. cerevisiae deletion strains, locus YNL271C, strain bni1, active compounds read low 0.99 | S. cerevisiae deletion strains, locus YNL298W, strain CLA4, active compounds read low 0.988 | S. cerevisiae deletion strains, locus YNL307C, strain MCK1, active compounds read low 0.993 | S. cerevisiae deletion strains, locus YNL322C, strain KRE1 (second series), active compounds read low 0.986 | S. cerevisiae deletion strains, locus YNL322C, strain KRE1, active compounds read low 1 | S. cerevisiae deletion strains, locus YNR049C, strain mso1, active compounds read low 0.987 | S. cerevisiae deletion strains, locus YNR052C, strain pop2, active compounds read low 1 | S. cerevisiae deletion strains, locus YOL006C, strain TOP1, active compounds read low 0.884 | S. cerevisiae deletion strains, locus YOL012C, strain htz1 0.953 | S. cerevisiae deletion strains, locus YOL147C, strain pex11, active compounds read low 0.995 | S. cerevisiae deletion strains, locus YOR001W, strain rrp6, active compounds read low 0.985 | S. cerevisiae deletion strains, locus YOR061W, strain CKA2, active compounds read low 1.01 | S. cerevisiae deletion strains, locus YOR069W, strain VPS5, active compounds read low 0.998 | S. cerevisiae deletion strains, locus YOR070C, strain gyp1, active compounds read low 0.99 | S. cerevisiae deletion strains, locus YOR080W, strain dia2, active compounds read low 0.997 | S. cerevisiae deletion strains, locus YOR083W, strain WHI5 (second series), active compounds read low 0.908 | S. cerevisiae deletion strains, locus YOR083W, strain WHI5, active compounds read low 0.982 | S. cerevisiae deletion strains, locus YOR106W, strain vam3, active compounds read low 0.986 | S. cerevisiae deletion strains, locus YOR136W, strain idh2, active compounds read low 0.99 | S. cerevisiae deletion strains, locus YOR144C, strain elg1, active compounds read low 0.995 | S. cerevisiae deletion strains, locus YOR184W, strain ser1, active compounds read low 1 | S. cerevisiae deletion strains, locus YOR231W, strain MKK1, active compounds read low 1.02 | S. cerevisiae deletion strains, locus YOR265W, strain rbl2, active compounds read low 0.995 | S. cerevisiae deletion strains, locus YOR270C, strain vph1, active compounds read low 0.9 | S. cerevisiae deletion strains, locus YOR290C, strain snf2, active compounds read low 0.981 | S. cerevisiae deletion strains, locus YOR316C, strain cot1, active compounds read low 1 | S. cerevisiae deletion strains, locus YPL051W, strain arl3, active compounds read low 0.992 | S. cerevisiae deletion strains, locus YPL055C, strain LGE1, active compounds read low 1.02 and 1 | S. cerevisiae deletion strains, locus YPL078C, strain atp4, active compounds read low 0.983 | S. cerevisiae deletion strains, locus YPL106C, strain sse1, active compounds read low 0.971 | S. cerevisiae deletion strains, locus YPL240C, strain hsp82, active compounds read low 0.997 | S. cerevisiae deletion strains, locus YPL241C, strain CIN2, active compounds read low 1 | S. cerevisiae deletion strains, locus YPL256C, strain CLN2, active compounds read low 1.06 | S. cerevisiae deletion strains, locus YPR119W, strain clb2, active compounds read low 1 | S. cerevisiae deletion strains, locus YPR141C, strain kar3, active compounds read low 0.999 | S. cerevisiae deletion strains, locus YPR163C, strain tif3, active compounds read low 0.998 | S. cerevisiae deletion strains, locus YPR167C, strain met16, active compounds read low 0.992 | S. cerevisiae deletion strains, strain wtn01, active compounds read low 1.01 | S. cerevisiae strains, strain wild type, active compounds read low 0.998
active: S. cerevisiae deletion strains, locus YLR039C, strain RIC1, active compounds read low 1.41 [resistant] | S. cerevisiae deletion strains, locus YLR262C, strain YPT6, active compounds read low 1.46 [resistant]
